Compound activity deposited in PubChem BioAssay by National Center for Advancing Translational Sciences (NCATS).
In the library only some 4.6% were active in any assay of this set; here they are far more common.
TRHR enhancer – qHTS for Small Molecule Agonists and Allosteric Enhancers of Human TRH Receptor: Primary Screen for Enhancers | Thyrotropin-releasing hormone receptor (Homo sapiens), P34981 | TRHR cells, fluo-8 calcium fluorescence, EC20 TRH enhancement | enhancement, % at 2 µM | 360,000 compounds, 0.66% hits; in the data active = enhancement above about 30%; also: 0% is about no effect
Target sequence (P34981 whole entry, looked up): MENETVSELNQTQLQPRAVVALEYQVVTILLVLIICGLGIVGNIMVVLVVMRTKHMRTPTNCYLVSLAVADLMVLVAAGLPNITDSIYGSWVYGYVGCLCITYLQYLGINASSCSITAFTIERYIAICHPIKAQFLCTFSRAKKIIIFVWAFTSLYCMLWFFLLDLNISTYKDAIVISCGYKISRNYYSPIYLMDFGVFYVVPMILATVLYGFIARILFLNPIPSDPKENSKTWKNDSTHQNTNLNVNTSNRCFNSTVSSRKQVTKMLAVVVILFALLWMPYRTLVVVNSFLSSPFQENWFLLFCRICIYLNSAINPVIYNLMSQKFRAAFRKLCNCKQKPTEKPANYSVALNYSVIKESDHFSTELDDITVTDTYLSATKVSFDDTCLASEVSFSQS
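TRHR-expressing cells loaded with fluo-8 calcium dye were read kinetically (ex 480/em 530) during compound addition, then stimulated with an EC20 of TRH (10 nM final). Enhancement of the Gq-mediated intracellular calcium response was scored.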
D1 ag – Allosteric Agonists of the Human D1 Dopamine Receptor: qHTS; activation, % at 2 µM; D(1A) dopamine receptor (Homo sapiens), P21728; AID 504660, 2011; HEK293 T-REx D1 cells, calcium flux, agonist mode; 360,000 compounds, 1% hits; also: 0% is about no effect
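Tetracycline-induced HEK293 TREx D1 cells, force-coupled to calcium signalling, were dye-loaded with a no-wash calcium kit. Compound was pin-added after a 10 s baseline. Fluorescence was read kinetically at 1 cycle/s for 180 s, with calcium rises flagged as agonism.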
D1 antag – Antagonist of Human D 1 Dopamine Receptor: qHTS; activity change, negative = inhibition, % at 10 µM; 360,000 compounds, 3.2% hits; D(1A) dopamine receptor (Homo sapiens), P21728; AID 504652, 2011; HEK293 TREx D1 cells, calcium flux, dopamine EC80; hits give low values; in the data active = activity change below about -30%; also: % is scaled to controls: 0 for no effect and ±100 for the full control effect
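Tetracycline-induced HEK293 T-REx cells with force-coupled D1 receptor were loaded with a no-wash calcium dye. Compound was added after a 10 s baseline and read kinetically for 180 s; EC80 dopamine was then added and calcium flux followed another 180 s.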
D1 PAM – Potentiators of Human D1 Dopamine Receptor: qHTS. 360,000 compounds, 0.036% hits. potentiation, % at 10 µM. HEK293 TREx D1 cells, calcium flux, dopamine EC20 potentiation. D(1A) dopamine receptor (Homo sapiens), P21728; in the data active = potentiation above about 30%; also: 0% is about no effect
TRHR ag – qHTS for Small Molecule Agonists and Allosteric Enhancers of Human TRH Receptor: Primary Screen for Agonists. Thyrotropin-releasing hormone receptor (Homo sapiens), P34981. TRHR cells, calcium flux fluo-8, FDSS agonist mode. activation, % at 2 µM. 360,000 compounds, 0.18% hits. AID 493084, 2011; also: 0% is about no effect
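Fluo-8-loaded TRHR cells; 10 s baseline, compound added, kinetic Ca2+ fluorescence read 1/s, agonist mode.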
The depositor's hits bear a star. Rule as the data show it, unless noted: active = activation above about 30%; inactive = the rest.

SMILES | TRHR enhancer | D1 ag | D1 antag | D1 PAM | TRHR ag
CC(=O)Nc1ccc(OS(=O)(=O)c2ccc(C(C)(C)C)cc2)cc1 | -9.9 | 9.6 | -55.9* | -6.7 | -3.3
COc1ccc(CN(C)CC(=O)NC(=O)NCc2ccccc2)c(OC)c1 | 1.5 | -0.9 | -55.2* | -8.8 | -0.6
COC(=O)C1=C(C)NC2=C(C(=O)CC(c3cccs3)C2)C1c1ccsc1 (configuration not stated) | 2.7 | 0.8 | -47.7* | -8.3 | -0.7
CCOc1ccccc1NC(=O)N1CC(CC)Oc2ccccc21 (configuration not stated) | 12.4 | 0.2 | -0.2 | -1.1 | 0.1
COc1ccc(CCNC(=O)c2sc3nc4n(c(=O)c3c2C)CCCC4)cc1OC | 3.1 | 15.0 | 0.9 | 3.9 | 5.8
CN1CCN(c2ncc3c(n2)CCN(Cc2cc(Br)cs2)C3)CC1 | 8.2 | 20.7 | -19.5 | -0.4 | -1.6
CCc1ccc(Nc2ccc(C(N)=O)cc2[N+](=O)[O-])cc1 | 0.4 | 1.1 | -39.7* | -3.9 | -0.3
CCN(CC)S(=O)(=O)c1ccc(NC(=O)Cn2ncc3c([nH]c4ccccc43)c2=O)cc1 | 12.4 | 1.9 | -1.6 | -1.6 | 0.3
CCCCN(C)C(=O)c1ccc2c(c1)N(Cc1cccc(F)c1)C(=O)c1ccccc1S2 | -9.6 | 2.0 | 12.3 | -4.1 | -0.3
CN1CCN(S(=O)(=O)c2ccc(NC(=S)NC(=O)c3ccc(Cl)cc3)cc2)CC1 | 0.2 | 30.2* | -57.1* | -15.9 | -0.7
CC1(C)C2CCC1(C)C(OCC[N+](C)(C)CC(=O)OC1CCCCC1)C2 (configuration not stated) | 16.3 | 0.9 | -65.9* | -3.1 | -0.4
Cc1ccc(C(=O)Nc2ccc3c(c2)N(C)C(=O)c2ccccc2S3)cc1 | -2.3 | 4.9 | -11.4 | -4.5 | 0.0
Cn1cccc1/C=C1\CC(C(C)(C)C)C/C(=C\c2cccn2C)C1=O (configuration not stated) | 8.6 | 122.8* | -7.7 | 2.2 | -2.8
CCOc1ccc(Br)cc1S(=O)(=O)NC1CCCC1 | 0.7 | -0.3 | 8.4 | -5.3 | -0.4
Fc1ccc(-c2nc(-c3cccs3)c(-c3cccs3)[nH]2)cc1 | -6.9 | -0.3 | -8.8 | 0.7 | 1.1
Nc1c(-c2nc(-c3ccccc3)cs2)c2ccccn2c1C(=O)c1ccc2c(c1)OCO2 | 2.6 | 34.9* | -7.8 | -0.9 | 2.5
O=c1oc2ccc3ccccc3c2cc1-c1nnc(Nc2cccc(F)c2)s1 | -6.2 | 1.6 | 2.2 | -0.1 | -0.9
Cc1ccc(S(=O)(=O)Nc2cc(C(F)(F)F)ccc2N2CCOCC2)cc1 | 32.9* | 2.0 | 19.9 | -1.1 | 0.2
CC(=O)Nc1ccc(N2C(=O)c3cccc4c(O)ccc(c34)C2=O)cc1 | 34.5* | 283.3* | 1.6 | 11.6 | 199.4*
O=C(CSc1nc2ccccc2[nH]1)NC(=O)NCc1ccco1 | -5.6 | 0.3 | -39.5* | -9.2 | -0.1
COc1ccc2cc3cc(C(=O)N4CCN(c5ccccn5)CC4)oc3nc2c1 | -2.2 | 1.1 | -6.7 | -10.3 | -0.5
Cc1ccc(NC(=S)NCC2CCN(C(C)c3ccccc3)C2)cc1C (configuration not stated) | 3.8 | 10.2 | -63.3* | -5.6 | -0.3
COc1ccc(CN(C)C(=O)CNC(=O)c2cccs2)c(OC)c1 | -0.7 | 0.0 | 8.1 | -1.4 | 0.4
Cc1[nH]n(-c2ccccc2)c(=O)c1N=Nc1ccccc1O | -3.4 | 32.0* | -16.8 | -3.9 | 11.1
OC(COc1ccc2cc(Br)ccc2c1)CN1CCCC1 (configuration not stated) | 0.4 | 68.3* | -66.4* | -4.2 | 0.0
c1ccc(OCCCCN2CCCCC2)cc1 | 3.3 | 3.6 | 0.5 | 0.5 | 0.6
CCOC(=O)C1C(=O)NC(c2ccccc2)=NC1c1ccc(C(C)C)cc1 (configuration not stated) | -7.8 | 0.1 | -33.8* | -3.0 | -0.4
